# The campaign covered roughly 63,000 compounds. About 1,100 (1.7%) were called active. Cut-off read from the data, not from the text of the source: active = cytotoxicity above about 50%; inactive = the rest. Many of the other results were omitted from the sample, so actives are more common in it than they were. Results with a measured potency or affinity are listed apart.
# Test: cytotoxicity in HPDE-C7 cells, cell-based, fluorescence, HTS (AID 430);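 note: cells exposed to compound for 48 hours before viability readout; 0% = vehicle and 100% = reference cytotoxic drug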
# Conditions: HPDE-C7 pancreatic duct cells viability, at 10 µM, active compounds read high
row,SMILES,cytotoxicity
1,COC(=O)CSC1=C(C#N)C(c2ccccc2)CC(=O)N1 (stereo not drawn),-10% (inactive)
2,COC(=O)c1c(F)c(F)c(NCCO)c(F)c1F,-3.7% (inactive)
3,O=C(Nc1ccc2c(c1)CCC2)c1cnn2c1NC(c1ccco1)CC2C(F)(F)F (stereo not drawn),-4.4% (inactive)
4,CCN1CCN(c2ncc(C(=O)Nc3c(F)cc(F)cc3Br)c3ccccc23)CC1,18.4% (inactive)
5,CN(C)c1ccc(C2C=C(c3ccc(Cl)cc3OC(F)F)Nc3ncnn32)cc1 (stereo not drawn),52.1% (active)
6,CC(C)(C)c1ccc(-c2nc(C#N)c(NCc3ccncc3)o2)cc1,54.6% (active)
7,COC(=O)COc1ccc(S(=O)(=O)Nc2cc(OC)ccc2OC)cc1,-2.9% (inactive)
8,COc1cccc(C(=O)N(CN2CCCC2=O)c2ccccc2OC)c1,-0.2% (inactive)
9,COc1cc2oc(=O)c(Br)c(C)c2c(OC)c1OC,-8.6% (inactive)
10,Nc1c(C(=O)NCC2CCCO2)c2nc3ccccc3nc2n1-c1ccccc1 (stereo not drawn),11.1% (inactive)
11,Cc1cccc(C)c1NC(=O)N1CCC(n2cnc3ccccc32)CC1,-24.3% (inactive)
12,Cc1ccc2c(c1)c1c(n2CC(O)Cn2c(C)nc3ccccc32)C(=O)CCC1 (stereo not drawn),-12.3% (inactive)
13,Cc1cccc2cc3c(N)c(C(=O)N4CCOCC4)sc3nc12,67.6% (active)
14,COc1cccc(-c2nnc(NC(C)=O)o2)c1,7.6% (inactive)
15,N=c1c(C(=O)NCc2ccccc2)cc2c(=O)n3ccccc3nc2n1Cc1ccco1,1.8% (inactive)
16,Clc1ccccc1Cn1nnc2c(N3CCCC3)ncnc21,5% (inactive)
17,CC(NC(=O)c1ccc(CS(=O)(=O)Cc2ccccc2F)o1)c1ccc2c(c1)OCCO2 (stereo not drawn),-10.6% (inactive)
18,COc1cccc(C2(O)CCN(C(=O)C3CCC3)CC2)c1,-6.9% (inactive)
19,c1ccc(CN2CCN(c3ncnc4nc[nH]c34)CC2)cc1,8.4% (inactive)
20,Cc1ccc2oc(-c3ccc(NC(=O)c4cccnc4)cc3)nc2c1,51.4% (active)
21,Cc1ccc(Cl)cc1N1CCN(C(=O)c2cc3c(=O)n(C)c4ccccc4c3n2C)CC1,59.5% (active)
22,CSc1nsc(SCc2ccc(F)cc2)n1,-4.1% (inactive)
23,Cc1ccccc1-c1noc(-c2cccs2)n1,-7.3% (inactive)
24,Cc1ccnc(SCC(=O)Nc2oc(-c3ccccc3)c(-c3ccccc3)c2C#N)n1,24.1% (inactive)
25,CCOC(=O)CNS(=O)(=O)CCN1C(=O)c2ccccc2C1=O,-14.2% (inactive)
26,CCN1CCN(c2cc(=O)n(C3CCCCC3)c(=O)[nH]2)CC1,-14.2% (inactive)
27,CCNC(=O)c1cc2c(=O)n3cccc(C)c3nc2n1C,-0.7% (inactive)
28,COc1cc(OC)cc(-c2nnc(Nc3nc4c(F)cccc4s3)o2)c1,8.8% (inactive)

# Reference: PubChem BioAssay AID430 (Sanford-Burnham Center for Chemical Genomics, 2006)
